# A selection: hits, their analogues and other compounds. The true share with any hit is near 3.4%.
# GPR151 ag: human GPR151 activation; actives 1% (n = 650,000); PathHunter beta-arrestin GPR151 cells, luminescence; activation, % at 11.2 µM; Q8TDV0; in the data active = activation above about 4.9%;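 also: 0% = median of compound wells and 100% = cells with positive control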
# Target sequence (Q8TDV0 whole entry, looked up): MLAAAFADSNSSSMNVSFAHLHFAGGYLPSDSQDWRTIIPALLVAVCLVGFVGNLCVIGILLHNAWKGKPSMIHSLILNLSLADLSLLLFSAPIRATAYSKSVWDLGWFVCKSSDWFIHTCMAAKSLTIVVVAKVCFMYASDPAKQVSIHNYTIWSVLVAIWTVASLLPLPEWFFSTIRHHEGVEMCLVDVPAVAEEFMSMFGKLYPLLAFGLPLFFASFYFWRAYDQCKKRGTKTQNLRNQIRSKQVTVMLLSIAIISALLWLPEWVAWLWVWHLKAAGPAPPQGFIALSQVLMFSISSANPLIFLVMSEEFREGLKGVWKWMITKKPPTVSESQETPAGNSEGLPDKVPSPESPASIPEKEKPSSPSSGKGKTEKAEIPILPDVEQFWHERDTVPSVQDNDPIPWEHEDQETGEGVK
# MITF primary: blocks human microphthalmia-associated transcription factor; O75030; AlphaScreen MITF homodimerization, bead proximity signal; inhibition, % at 2.6 µM; actives 0.91% (n = 650,000); in the data active = inhibition above about 50%;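 also: 0% = vehicle wells with protein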
# FBW7 activator: activators of human E3 ligase FBW7. AID 1259310. normalized activity (activation), % at 26.1 µM. actives 0.13% (n = 650,000). AlphaScreen FBW7–phospho-cyclin E peptide binding, activator screen. Q969H0; in the data active = normalized activity above about 1.9%;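 also: purified mutant Fbw7 with reduced substrate affinity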
# TEAD-YAP block: TEAD-YAP interaction inhibition. HEK-TIYL cells, TEAD-Gal4/YAP UAS-luciferase luminescence. inhibition, % at 9.12 µM. actives 1.4% (n = 640,000); in the data active = inhibition above about 32%;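 also: 0% = median of test compound wells and 100% = reference inhibitor wells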
# GPR151 conf act: human GPR151 activation, confirmation screen; 6,700 tested, under 10 active; shares compounds with GPR151 ag; GPR151 PathHunter beta-arrestin cells, luminescence, 90 min; % of EA-reagent control over plate median; AID 1508609; activation, % at 11.2 µM;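 active = mean percent activation across replicates above the confirmation screen cutoff of 4.91%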
# GPR119 counter: counter-screen for GPR151 activators: effect on human GPR119. activation, % at 11.2 µM. AID 1508611. GPR119 PathHunter beta-arrestin cells, luminescence, 90 min; 0 = compound-well median, 100 = enzyme-acceptor control. shares compounds with GPR151 ag. actives 0.3% (n = 6,700);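 active = mean percent activation in the counterscreen above 29.09%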;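 also: counterscreen on off-target GPR119 to flag nonselective hits from the GPR151 activator screen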
# Starred values were filed as active, the others as inactive; / = no result shown.
SMILES,GPR151 ag,MITF primary,FBW7 activator,TEAD-YAP block,GPR151 conf act,GPR119 counter
Cc1cn2c(=O)c(C(=O)Nc3cccc4ccccc34)cnc2s1,-1.3,15.0,0.2,1.8,/,/
CCOc1ccccc1C1C(C(=O)OC)=C(N)OC2=C1C(=O)CCC2 (centres undefined),6.0*,11.6,1.0,0.6,0.5,5.9
CCOC(=O)c1ccc2c(c1)sc(=NC(=O)C(C)(C)C)n2C,6.5*,-16.2,0.0,61.1*,0.0,0.2
OCC1(CCc2ccccc2)CCN(Cc2cnc(N3CCCC3)s2)CC1,6.6*,5.7,0.0,-3.2,-1.1,-15.4
O=C(O)C1CCC(N2C(=O)c3cccc([N+](=O)[O-])c3C2=O)CC1 (centres undefined),5.2*,-5.0,0.0,3.8,-1.0,-0.9
O=[N+]([O-])/C=C/N1CCOCC1,5.5*,9.9,-0.1,0.2,-0.2,-1.4
Nc1nc(NCc2nc3ccccc3[nH]2)cc(-c2csc3ccccc23)n1,5.6*,-6.7,0.0,-11.7,0.4,-2.3
CNc1cc(N2CCN(c3ccccc3Cl)CC2)ncn1,1.4,1.5,-0.2,-12.1,/,/
Cc1nnc2ccc(SCC(=O)N3CCN(Cc4ccc5c(c4)OCO5)CC3)nn12,5.7*,16.5,0.2,-6.5,1.0,5.1
O=C1Nc2ccc(S(=O)(=O)Nc3cccc(Br)c3)c3cccc1c23,2.5,-11.9,-0.2,14.7,/,/
CC(Oc1ccc(Br)cc1)C(=O)Nc1ccccc1 (centres undefined),-1.1,-15.8,-0.2,0.9,/,/
NNC(=O)CSc1nc2cccnc2s1,5.1*,-15.0,-1.3,1.9,-0.3,5.9
CCOc1cc(/C=N/NC(=O)c2nnn(-c3nonc3N)c2CC)ccc1O,6.9*,10.6,0.4,14.2,-0.5,-1.4
CC(=O)Nc1ccc(N(C)S(C)(=O)=O)cc1,9.3*,-6.4,-0.1,-1.6,-0.4,-5.9
Cc1ccc(Cn2c(CN3CCCC(C)C3)nc3c2c(=O)n(C)c(=O)n3C)cc1 (centres undefined),4.9*,-9.7,-0.2,10.5,0.6,-3.6
COc1cc(CN2CCOCC2)cc(OC)c1,-0.8,42.2,-0.1,4.1,/,/
O=C1CCCN1CCn1cnc2c(NCCOc3ccccc3)nc(N3CCc4ccccc4C3)nc21,15.2*,0.2,-0.1,9.6,1.6,-8.5
COc1cccc(-n2c(SCC(=O)N3CCC(C)CC3)nc3n[nH]c(C)c3c2=N)c1,-0.2,14.5,-0.3,13.3,/,/
COc1ccc2c(c1)CC(C(=O)Nc1nc3ccc(-c4cn[nH]c4)cc3s1)CO2 (centres undefined),-0.9,13.9,0.7,19.7,/,/
Cc1ccc(NC(=O)CN(c2cccc(Br)c2)S(C)(=O)=O)cc1Cl,-1.3,-6.9,-0.1,10.3,/,/
CC(C)(C)c1cc(CCCOC(=O)CNc2ccccc2)cc(C(C)(C)C)c1O,-1.5,21.7,0.0,2.9,/,/
Cc1cccc(NC(=O)CCn2c(=O)oc3ccccc32)c1C,-0.3,12.8,0.1,3.1,/,/
COC(=O)COc1ccc(/C=C(/C#N)c2ccc([N+](=O)[O-])cc2)cc1Br,7.2*,3.4,-0.1,11.3,0.2,-0.3
CC(C)(C)NC(=O)CCCC1=NS(=O)(=O)c2ccccc2N1,0.8,1.3,0.1,1.2,/,/
O=C(CN1C(=O)NC2(CCc3ccccc32)C1=O)Nc1cc(C(F)(F)F)ccc1Cl (centres undefined),0.6,0.4,-0.1,-3.7,/,/
SMILES,GPR151 ag,MITF primary,FBW7 activator,TEAD-YAP block,GPR151 conf act,GPR119 counter
CCOC(=O)C1=C(C)NC2=C(C(=O)CC(c3ccc(Cl)cc3)C2)C1c1cccc(OC)c1OC (centres undefined),20.9*,6.1,1.0,6.9,-1.3,-8.4
CCCCC(C)(C)[C@H](O)/C=C/[C@H]1C=CC(=O)[C@@H]1C/C=C\CCCC(=O)O,13.0*,-3.6,/,/,1.5,-0.2
N#Cc1cccc(NC(=O)Cc2ccccc2)c1,7.6*,17.5,-0.1,4.2,0.4,-4.0
Cn1c2c(c(=O)n(C)c1=O)C(c1ccc(F)cc1)C1=C(CC(C)(C)CC1=O)N2 (centres undefined),-0.4,2.9,-0.1,10.2,/,/
CC(=O)c1oc2ccc3c(C)cc(=O)oc3c2c1C,-0.5,3.3,-0.1,2.0,/,/
CCOC(=O)c1c(NC(=O)COc2ccc3c(C)cc(=O)oc3c2)sc2c1CCC(C)C2 (centres undefined),5.4*,-4.5,0.1,2.7,0.3,10.0
COc1ccc(/C=C/C(=O)Nc2cccc(NC(=O)c3cccs3)c2)cc1,-0.5,-17.9,0.0,-68.9,/,/
CN(Cc1ccccc1)C(=O)CCC1CCN(C(=O)C(=O)c2ccccc2)CC1,5.2*,-7.1,-0.2,-19.3,-0.8,2.1
c1ccc2c(c1)OC[C@@H](c1nc3ccc(-c4ccncc4)cc3[nH]1)O2,-0.3,10.2,0.0,-34.6,/,/
O=C(Nc1ccc(Cl)cn1)c1ccc(Cl)cc1Cl,7.0*,14.0,0.2,15.2,-0.3,-11.5
CCCCCOC(=O)c1c(C)oc2ccc(NS(=O)(=O)c3ccc4ccccc4c3)cc12,0.0,-9.3,-0.1,-4.4,/,/
COc1ccccc1NC(=O)C1=C(C)NC(SCC(=O)Nc2ccccc2)=C(C#N)C1c1ccco1 (centres undefined),1.4,10.8,0.1,3.4,/,/
O=C(NCCc1ccc(O)cc1)c1cnc(-c2ccccc2)s1,0.8,14.6,0.2,-18.5,/,/
O=C(Nc1ccc2c(c1)OCO2)c1ccc(=O)oc1,-1.6,2.1,-0.1,-3.2,/,/
CCc1ccccc1NC(=O)CN(c1ccc(C)cc1)S(C)(=O)=O,0.1,12.6,0.0,9.3,/,/
CCOC(=O)c1cccc(Nc2nc(-c3ccccc3)nc3ccccc23)c1,5.9*,16.7,0.2,3.6,0.3,-0.6
CCN1/C(=C/c2ccc3cc(OC)ccc3[n+]2CC)Sc2cc(C)c(C)cc21,10.6*,4.4,-1.5,66.7*,1.5,11.3
O=[N+]([O-])c1ccc(Cl)cc1NCCOCC(F)(F)F,5.2*,9.7,-0.1,7.0,-0.5,-0.8
C=CCNC(=O)CCN1C(=O)c2ccccc2C1=O,5.6*,-6.2,-0.1,-3.5,1.6,1.3
Fc1cc(-c2ccnc(Nc3ccc(-n4cnc(Br)n4)cc3)n2)cc(N2CCOCC2)c1,0.2,-7.7,0.0,6.5,/,/
CCOc1ccc(NC(=O)CSc2cn(C)c3ccccc23)cc1,0.3,0.0,-0.1,-11.8,/,/
Cc1ccc(NC(=O)c2ccc(N)cc2)cc1Cl,-2.0,-5.1,-0.1,-44.5,/,/
CC(=O)Nc1nn2c(-c3ccccc3C)nnc2s1,-1.3,-10.8,0.7,-0.5,/,/
Cc1ccc(-n2ncc3c(N4CCCCC4)ncnc32)c(C)c1,1.5,5.3,0.1,-33.2,/,/
